CYP2C9 act – increases human cytochrome P450 2C9 activity; P11712; recombinant CYP2C9, luciferin-H conversion, luminescence; stronger effect = higher value; factor 1 = untreated enzyme, 0 = blocked; activation factor at 5 µM; 96,000 compounds, 1.4% hits;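 active = activation factor of 2 or more for CYP2C9 at a 5 µM dose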
Target sequence (P11712 whole entry, looked up): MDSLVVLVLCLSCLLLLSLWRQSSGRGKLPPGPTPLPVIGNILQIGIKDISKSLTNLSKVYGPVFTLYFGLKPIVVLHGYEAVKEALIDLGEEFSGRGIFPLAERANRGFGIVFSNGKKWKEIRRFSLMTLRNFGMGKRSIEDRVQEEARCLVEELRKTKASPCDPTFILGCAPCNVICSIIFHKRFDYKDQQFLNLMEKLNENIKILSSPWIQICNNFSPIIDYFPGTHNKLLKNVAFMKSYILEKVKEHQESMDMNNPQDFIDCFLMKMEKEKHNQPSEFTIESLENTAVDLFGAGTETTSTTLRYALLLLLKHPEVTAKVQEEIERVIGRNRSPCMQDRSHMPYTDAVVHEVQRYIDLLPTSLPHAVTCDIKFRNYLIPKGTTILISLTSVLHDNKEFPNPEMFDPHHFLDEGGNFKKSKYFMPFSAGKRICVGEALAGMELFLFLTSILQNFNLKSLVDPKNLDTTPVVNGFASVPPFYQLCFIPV
CYP2C9 inh – inhibitors of human CYP2C9 | 96,000 compounds, 20% hits | inhibition, % at 5 µM | CYP2C9 Supersomes, luciferin-H conversion, luminescence | AID 777 | P11712;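 active = blocking of liver enzyme CYP2C9 beyond about 50% at 5 µM, limit read from the data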
PostGolgi yeast – growth inhibition of a yeast mutant, post-Golgi transport screen; post-Golgi transport phenotypic cell assay; inhibition, % at 10 µM; 98,000 compounds, 0.9% hits; AID 739;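 also: yeast cells grown in 1536-well plates; yeast grown about 18 h at 30C before absorbance read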
CYP2C19 act – activators of human cytochrome P450 2C19; 96,000 tested, under 10 active; recombinant CYP2C19, luciferin-H EGE luminescence; stronger effect = higher value; 0 = fully inhibited enzyme, 1 = untreated enzyme; activation factor at 5 µM; P33261;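 active = activation factor of at least 2 at 5 µM in the primary screen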
PostGolgi ctrl – yeast control strain growth, post-Golgi counter-screen; 98,000 compounds, 5% hits; efflux-deficient yeast background strain, growth absorbance A615, 16 h; inhibition, % at 10 µM; AID 738
CYP2C19 inhib – inhibitors of human CYP2C19; P33261; CYP2C19 Supersomes, luciferin-H EGE luminescence, 30 min; inhibition, % at 5 µM; 96,000 compounds, 21% hits; AID 778;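 active = CYP2C19 inhibition above a set limit at 5 µM in the primary screen, cut at about 50% in these data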
Of the large screens only hits and unclear results are named; the others gave an inactive call. Only some compounds are listed: those with a hit (about 32% of all), similar ones and a draw of the others. Rule as the data show it, unless noted: active = inhibition above about 30%; inactive = the rest.

COc1ccccc1COC(=O)Nc1c(C)nn(C)c1Cl	none
COC(=O)NCC12CC3CC(C1)CC(CNC(=O)OC)(C3)C2	PostGolgi ctrl 33
CCOC(=O)C1=C(C)C(c2ccccc2OC)NC(=O)N1 (stereo unspecified)	none
CCOC(=O)c1sc(NC(=O)CSc2nncs2)c(C(=O)OCC)c1C	none
O=C1CC(c2ccc(Cl)c(Cl)c2)CC(O)=C1C=NCCN1CCNCC1 (stereo unspecified)	PostGolgi ctrl 37.1
COc1ccc(-c2nc3ccccc3s2)cc1O	CYP2C9 inh 72
O=S(=O)(c1cccs1)N1CN(CC2CCCO2)c2nc3ccccc3nc21 (stereo unspecified)	none
CC(NC(=O)C1CCCN(S(=O)(=O)c2cccs2)C1)c1ccccc1 (stereo unspecified)	CYP2C9 inh 95, CYP2C19 inhib 59
N#CC(C#N)=Cc1cn(-c2ncc(C(F)(F)F)cc2Cl)c2ccccc12	PostGolgi ctrl 43
Clc1ccc(OCCCc2nc(-c3ccncc3)no2)c(Cl)c1	CYP2C9 inh 84.1, PostGolgi yeast 92.2, PostGolgi ctrl 94.7, CYP2C19 inhib 86.8
CCC(=O)Oc1c(S(=O)(=O)c2ccc(C)cc2)c(C)nn1C(C)(C)C	CYP2C9 inh 52, CYP2C19 inhib 69
CCOC(=O)c1c(C)[nH]c(C(=O)Cn2nnc(-c3ccc(Cl)cc3)n2)c1C	none
O=C1NC(c2ccccc2)(C(F)(F)F)SC2=CCCCCN12 (stereo unspecified)	none (no result: CYP2C9 act, CYP2C9 inh, CYP2C19 act, CYP2C19 inhib)
Cc1cccc(C)c1OCC(=O)N1CC2(C)CC1CC(C)(C)C2 (stereo unspecified)	CYP2C19 inhib 61
O=C(Nc1ccc2c(c1)OCO2)C1CCN(S(=O)(=O)Cc2ccccc2)CC1	CYP2C9 inh 55.2
O=C(CC1C(=O)N(c2ccc(Cl)cc2)C(=S)N1CCc1ccncc1)Nc1ccc(F)cc1 (stereo unspecified)	CYP2C9 inh 95.1, CYP2C19 inhib 84.6
CCOC(=O)c1cc2n(n1)C(C(F)(F)F)CC(C)N2 (stereo unspecified)	none
Cc1cccc(C)c1NC(=O)C1NC(=O)CC1c1ccccc1 (stereo unspecified)	none
Cc1nc2ccccc2c2c1C(=O)N(C(C)C)C2=O	CYP2C19 inhib 70
Cc1ccc(C(=O)Nc2ccccc2N2CCN(C(=O)C(C)C)CC2)cc1	none
COC(=O)c1nn(-c2ccccc2)ccc1=O	none
CCOC(=O)c1sc(NC(=O)C2CCCO2)c(C(=O)OCC)c1C (stereo unspecified)	none (no result: PostGolgi yeast, PostGolgi ctrl)
Cc1[nH]n2c(=O)cc(Cc3ccccc3)nc2c1C#N	CYP2C9 inh 77
COc1ccc(NC(=O)CN2CCN(CC(=O)Nc3ccc4c(c3)OCO4)CC2)cc1	none
CCOC(=O)c1ccccc1NC(=O)CN(c1ccccc1OCC)S(C)(=O)=O	none
C=CCN(C(=O)CCC(=O)O)C1CC(=O)N(c2ccc(OCCC)cc2)C1=O (stereo unspecified)	PostGolgi ctrl 34
CCCN1/C(=C2/SC(=S)N(CC)C2=O)C=Cc2ccccc21	none
O=C(CNC(=O)c1ccc(Cl)cc1)NCCCn1ccnc1	CYP2C9 inh 79, CYP2C19 inhib 85
O=C(NCCc1ccc(Cl)cc1)C1CCN(S(=O)(=O)c2cccs2)CC1	CYP2C9 inh 79, CYP2C19 inhib 84
N#Cc1ccc(CSc2nnc(-c3cccnc3)n2-c2ccccc2)cc1	none
CC(=O)C1=C(O)C(=O)N(CCCCCC(=O)O)C1c1ccc(N(C)C)cc1 (stereo unspecified)	none
Cc1ccn2c(C(=O)c3ccc(Cl)cc3)cnc2c1	CYP2C9 inh 75.0, CYP2C19 inhib 79.4
COC(=O)c1nc2n(n1)C(c1cc(OC)ccc1OC)C(C(=O)OC1CCCCC1)=C(C)N2 (stereo unspecified)	CYP2C9 inh 67.8
CCOc1ccc(CC(=O)Nc2c(C(N)=O)oc3ccccc23)cc1OCC	none (no result: CYP2C9 act, CYP2C9 inh, CYP2C19 act, CYP2C19 inhib)
CCCCOC(=O)Nc1sc2c(c1C(=O)OC)CCC2	none (no result: PostGolgi yeast, PostGolgi ctrl)
COc1ccc(N2CCN(C(=O)CN(c3ccccc3)S(=O)(=O)c3ccc(OC)cc3)CC2)cc1	none
COC(=O)C1=C(C)NC2=C(C(=O)CC(C)(C)C2)C1c1cccc(C)n1 (stereo unspecified)	none
Cc1cc(=O)oc(C)c1C(=O)N1CCc2c([nH]c3ccccc23)C1C(C)C (stereo unspecified)	CYP2C19 inhib 50
Nc1ccc(N2CCN(C(=O)c3cccs3)CC2)cc1	CYP2C9 inh 71, CYP2C19 inhib 97
CCCCNc1nc(-c2ccccc2)c(C(=O)OCC)cc1C#N	CYP2C9 inh 56
COc1ccc(N2CCN(CC(=O)Nc3nc4c(s3)CC(C)CC4)CC2)cc1 (stereo unspecified)	CYP2C9 inh 57
CC(c1ccccc1)C1CC(=O)N(Cc2ccco2)C1=O (stereo unspecified)	CYP2C19 inhib 91
CCCc1nc(SCC(=O)NCc2ccco2)c2c(=O)n(C)c(=O)n(C)c2n1	none
CCOC(=O)c1cnc2c(-c3ccccc3)cnn2c1N	CYP2C9 inh 57, CYP2C19 inhib 63
CCn1c(C(C#N)/C(=N\S(=O)(=O)c2cccs2)c2ccccc2)nc2ccccc21 (stereo unspecified)	none
CCCCSc1nc(O)c(Cc2ccccc2)c(=O)[nH]1	none
Cc1nn(-c2ccc(Cl)cc2)c(N)c1C(O)(CSc1nccn1C)C(F)(F)F (stereo unspecified)	CYP2C9 inh 87, CYP2C19 inhib 75
COC(=O)c1ccc2c(=O)n(C3CCCCC3)c(SCC#N)nc2c1	none
Cn1c(=O)c2c(nc(NCCCN3CCOCC3)n2Cc2ccc(Cl)cc2)n(C)c1=O	none (no result: PostGolgi yeast, PostGolgi ctrl)
Cc1nn(C)c(C)c1NS(=O)(=O)c1ccccc1	none
Cc1ccc(C)c(S(=O)(=O)N2CCN(CC(=O)Nc3ccc4c(c3)OCCO4)CC2)c1	CYP2C19 inhib 85
Clc1cccc(CSc2nnc(-c3cccnc3)n2Cc2ccco2)c1	CYP2C9 inh 64.9, CYP2C19 inhib 81.3
Cc1oc2nc(SCC(=O)NCCCO)nc(N)c2c1C	none
CC(=O)Nc1cc(NC(=O)CCCC(=O)O)ccc1Cl	none
N#Cc1c(N)nc(SCc2ccncc2)c(C#N)c1-c1cccs1	CYP2C9 inh 84, PostGolgi ctrl 49, CYP2C19 inhib 58
O=C(Nc1ccc(N2CCOCC2)cc1)c1ccc2nc(-c3ccco3)c(-c3ccco3)nc2c1	none
NC(=O)C1(N2CCCCC2)CCN(Cc2ccccc2Cl)CC1	CYP2C19 inhib 80
Cc1cc(S(=O)(=O)N(C)CCc2ccccc2)ccc1-n1cnnn1	CYP2C19 inhib 57.2
O=C(CCCn1c(SCC(=O)c2ccc(F)cc2)nc2ccccc2c1=O)NCc1ccccc1	CYP2C9 inh 90, CYP2C19 inhib 71
CCCc1cc(=O)oc2cc(C)c3c(C)coc3c12	CYP2C19 inhib 53
Nc1nc(SCc2ccccc2Cl)nc2nc3c(cc12)CCCC3	none
CCOC(=O)Cc1csc(SCC(=O)Nc2sc3c(c2C(N)=O)CCC3)n1	CYP2C9 inh 50
COCCCNC(=O)C1CCN(S(=O)(=O)N(CC(C)C)CC(C)C)CC1	none (no result: CYP2C19 act, CYP2C19 inhib)
CCS(=O)(=O)n1nc(-c2ccccc2)nc1SC	CYP2C19 inhib 56
N#Cc1ccc(Cl)cc1NC(=O)COC(=O)c1ccc(S(=O)(=O)N2CCCC2)cc1	none
CCC(=O)N1c2ccc(S(=O)(=O)N(CCO)Cc3ccccc3)cc2CC1C (stereo unspecified)	CYP2C9 inh 56, CYP2C19 inhib 52
CCN1CCN(CC(=O)Nc2cc(F)ccc2C)CC1	none
